PubChem BioAssay AID1159580 (chemical genetic matrix, 2015)
Among all 5,500 compounds or so, about 2,000 (36%) were called active. About 18% were inconclusive and are not listed. Rule as the data show it: active = normalized growth mostly below about 0.91 (no sharp cut-off); inconclusive = no clear call, values can overlap the other calls; inactive = mostly above about 0.92. The list shows a part of the results.

Test: chemical genetic growth profiling, strain panel (AID 1159580);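 also: tested at 20 µM; growth read once vehicle control cultures reached saturation at 30 °C; 1 = growth at the plate median or of vehicle wells; lower values mean less growth of the strain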
Settings: growth OD

Measured: normalized growth

O=C(/C=C/c1ccccc1)c1ccc(O)cc1
active: S. cerevisiae deletion strains, locus YJR075W, strain HOC1, stronger effect = lower value 0.681 | S. cerevisiae deletion strains, locus YKL009W, strain mrt4, stronger effect = lower value 0.829 | S. cerevisiae deletion strains, locus YKL068W, stronger effect = lower value 0.912 | S. cerevisiae deletion strains, locus YKL085W, strain MDH1 (second series), stronger effect = lower value 0.923 | S. cerevisiae deletion strains, locus YKL085W, strain MDH1, stronger effect = lower value 0.923 | S. cerevisiae deletion strains, locus YKL160W, strain elf1, stronger effect = lower value 0.144 | S. cerevisiae deletion strains, locus YKR001C, strain vps1, stronger effect = lower value 0.299 | S. cerevisiae deletion strains, locus YKR026C, strain gcn3, stronger effect = lower value 0.292 | S. cerevisiae deletion strains, locus YKR091W, strain srl3, stronger effect = lower value 0.509 | S. cerevisiae deletion strains, locus YLL001W, strain dnm1, stronger effect = lower value 0.366 | S. cerevisiae deletion strains, locus YLL026W, stronger effect = lower value 0.173 | S. cerevisiae deletion strains, locus YLL041C, strain sdh2, stronger effect = lower value 0.218 | S. cerevisiae deletion strains, locus YLR027C, strain aat2, stronger effect = lower value 0.0836 | S. cerevisiae deletion strains, locus YLR039C, strain RIC1, stronger effect = lower value 0.202 | S. cerevisiae deletion strains, locus YLR058C, strain SHM2, stronger effect = lower value 0.765 | S. cerevisiae deletion strains, locus YLR102C, strain apc9, stronger effect = lower value 0.922 | S. cerevisiae deletion strains, locus YLR221C, strain rsa3, stronger effect = lower value 0.0804 | S. cerevisiae deletion strains, locus YLR258W, strain gsy2, stronger effect = lower value 0.237 | S. cerevisiae deletion strains, locus YLR262C, strain YPT6 (second series), stronger effect = lower value 0.17 | S. cerevisiae deletion strains, locus YLR262C, strain YPT6, stronger effect = lower value 0.248 | S. cerevisiae deletion strains, locus YLR268W, strain sec22, stronger effect = lower value 0.723 | S. cerevisiae deletion strains, locus YLR320W, strain mms22, stronger effect = lower value 0.0946 | S. cerevisiae deletion strains, locus YLR330W, strain CHS5, stronger effect = lower value 0.59 | S. cerevisiae deletion strains, locus YLR342W, strain FKS1 (second series), stronger effect = lower value 0.569 | S. cerevisiae deletion strains, locus YLR342W, strain FKS1, stronger effect = lower value 0.193 | S. cerevisiae deletion strains, locus YLR357W, strain rsc2, stronger effect = lower value 0.46 | S. cerevisiae deletion strains, locus YLR370C, strain arc18, stronger effect = lower value 0.447 | S. cerevisiae deletion strains, locus YLR371W, strain rom2, stronger effect = lower value 0.714 | S. cerevisiae deletion strains, locus YLR384C, strain iki3, stronger effect = lower value 0.462 | S. cerevisiae deletion strains, locus YLR418C, strain cdc73, stronger effect = lower value 0.301 | S. cerevisiae deletion strains, locus YML016C, strain PPZ1, stronger effect = lower value 0.896 | S. cerevisiae deletion strains, locus YML032C, strain rad52, stronger effect = lower value 0.814 | S. cerevisiae deletion strains, locus YML120C, strain ndi1, stronger effect = lower value 0.0894 | S. cerevisiae deletion strains, locus YML124C, strain tub3, stronger effect = lower value 0.913 | S. cerevisiae deletion strains, locus YMR058W, strain fet3, stronger effect = lower value 0.0951 | S. cerevisiae deletion strains, locus YMR078C, strain ctf18, stronger effect = lower value 0.676 | S. cerevisiae deletion strains, locus YMR125W, strain sto1, stronger effect = lower value 0.101 | S. cerevisiae deletion strains, locus YMR129W, stronger effect = lower value 0.222 | S. cerevisiae deletion strains, locus YMR205C, strain PFK2, stronger effect = lower value 0.124 | S. cerevisiae deletion strains, locus YMR223W, strain ubp8, stronger effect = lower value 0.852 | S. cerevisiae deletion strains, locus YMR231W, strain pep5, stronger effect = lower value 0.512 | S. cerevisiae deletion strains, locus YMR263W, strain SAP30, stronger effect = lower value 0.798 | S. cerevisiae deletion strains, locus YMR307W, strain GAS1, stronger effect = lower value 0.401 | S. cerevisiae deletion strains, locus YNL067W, strain RPL9B, stronger effect = lower value 0.719 | S. cerevisiae deletion strains, locus YNL071W, strain lat1, stronger effect = lower value 0.0619 | S. cerevisiae deletion strains, locus YNL128W, strain TEP1, stronger effect = lower value 0.734 | S. cerevisiae deletion strains, locus YNL153C, strain GIM3, stronger effect = lower value 0.492 | S. cerevisiae deletion strains, locus YNL209W, strain ssb2, stronger effect = lower value 0.593 | S. cerevisiae deletion strains, locus YNL233W, strain BNI4, stronger effect = lower value 0.621 | S. cerevisiae deletion strains, locus YNL248C, strain rpa49, stronger effect = lower value 0.0935 | S. cerevisiae deletion strains, locus YNL271C, strain bni1, stronger effect = lower value 0.878 | S. cerevisiae deletion strains, locus YNL298W, strain CLA4, stronger effect = lower value 0.824 | S. cerevisiae deletion strains, locus YNL307C, strain MCK1, stronger effect = lower value 0.162 | S. cerevisiae deletion strains, locus YNL322C, strain KRE1 (second series), stronger effect = lower value 0.231 | S. cerevisiae deletion strains, locus YNL322C, strain KRE1, stronger effect = lower value 0.77 | S. cerevisiae deletion strains, locus YNR049C, strain mso1, stronger effect = lower value 0.454 | S. cerevisiae deletion strains, locus YNR052C, strain pop2, stronger effect = lower value 0.866 | S. cerevisiae deletion strains, locus YOL006C, strain TOP1, stronger effect = lower value 0.347 | S. cerevisiae deletion strains, locus YOL147C, strain pex11, stronger effect = lower value 0.706 | S. cerevisiae deletion strains, locus YOR001W, strain rrp6, stronger effect = lower value 0.189 | S. cerevisiae deletion strains, locus YOR061W, strain CKA2, stronger effect = lower value 0.877 | S. cerevisiae deletion strains, locus YOR069W, strain VPS5, stronger effect = lower value 0.827 | S. cerevisiae deletion strains, locus YOR070C, strain gyp1, stronger effect = lower value 0.26 | S. cerevisiae deletion strains, locus YOR080W, strain dia2, stronger effect = lower value 0.514 | S. cerevisiae deletion strains, locus YOR083W, strain WHI5, stronger effect = lower value 0.312 | S. cerevisiae deletion strains, locus YOR106W, strain vam3, stronger effect = lower value 0.241 | S. cerevisiae deletion strains, locus YOR136W, strain idh2, stronger effect = lower value 0.914 | S. cerevisiae deletion strains, locus YOR144C, strain elg1, stronger effect = lower value 0.88 | S. cerevisiae deletion strains, locus YOR184W, strain ser1, stronger effect = lower value 0.459 | S. cerevisiae deletion strains, locus YOR265W, strain rbl2, stronger effect = lower value 0.295 | S. cerevisiae deletion strains, locus YOR270C, strain vph1, stronger effect = lower value 0.143 | S. cerevisiae deletion strains, locus YOR290C, strain snf2, stronger effect = lower value 0.14 | S. cerevisiae deletion strains, locus YOR316C, strain cot1, stronger effect = lower value 0.917 | S. cerevisiae deletion strains, locus YPL051W, strain arl3, stronger effect = lower value 0.213 | S. cerevisiae deletion strains, locus YPL055C, strain LGE1, stronger effect = lower value 0.558 | S. cerevisiae deletion strains, locus YPL078C, strain atp4, stronger effect = lower value 0.209 | S. cerevisiae deletion strains, locus YPL106C, strain sse1, stronger effect = lower value 0.503 | S. cerevisiae deletion strains, locus YPL240C, strain hsp82, stronger effect = lower value 0.149 | S. cerevisiae deletion strains, locus YPL241C, strain CIN2, stronger effect = lower value 0.763 | S. cerevisiae deletion strains, locus YPR119W, strain clb2, stronger effect = lower value 0.905 | S. cerevisiae deletion strains, locus YPR141C, strain kar3, stronger effect = lower value 0.907 | S. cerevisiae deletion strains, locus YPR163C, strain tif3, stronger effect = lower value 0.369 | S. cerevisiae deletion strains, locus YPR167C, strain met16, stronger effect = lower value 0.898 | S. cerevisiae deletion strains, strain wtn01, stronger effect = lower value 0.78 | S. cerevisiae strains, strain wild type, stronger effect = lower value 0.518
inactive: S. cerevisiae deletion strains, locus YLR113W, strain HOG1, stronger effect = lower value 0.964 | S. cerevisiae deletion strains, locus YNL183C, strain NPR1, stronger effect = lower value 0.901 | S. cerevisiae deletion strains, locus YNL250W, strain rad50, stronger effect = lower value 0.924 | S. cerevisiae deletion strains, locus YOL012C, strain htz1 0.327 | S. cerevisiae deletion strains, locus YOR231W, strain MKK1, stronger effect = lower value 0.948 | S. cerevisiae deletion strains, locus YPL256C, strain CLN2, stronger effect = lower value 0.978
